Assay results reported in PubChem BioAssay AID1159580 (chemical genetic matrix, 2015).
In all, about 5,500 compounds went through this assay and about 2,000 (36%) were called active. Not shown: some 18% with an inconclusive outcome. Rule as the data show it: active = normalized growth mostly below about 0.91 (no sharp cut-off); inconclusive = no clear call, values can overlap the other calls; inactive = mostly above about 0.92. This is one part of the list.

Assay: chemical genetic growth profiling, strain panel (AID 1159580);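 also: tested at 20 µM; growth read once vehicle control cultures reached saturation at 30 °C; 1 = growth at the plate median or of vehicle wells; lower values mean less growth of the strain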
Conditions: S. cerevisiae deletion strains, growth OD

Measured: normalized growth

COc1cc(OC)c2c(=O)c(-c3ccccc3)coc2c1
inactive: locus YAL021C, strain ccr4, active compounds read low 0.991 | locus YAL030W, strain snc1, active compounds read low 0.991 | locus YBL061C, strain skt5, active compounds read low 0.958 | locus YBR009C, strain hhf1, active compounds read low 0.928 | locus YBR023C, strain chs3, active compounds read low 0.915 | locus YBR171W, strain sec66, active compounds read low 1.01 | locus YBR231C, strain swc5, active compounds read low 0.951 | locus YBR279W, strain paf1, active compounds read low 0.953 | locus YCL011C, strain gbp2, active compounds read low 0.936 | locus YCL016C, strain dcc1, active compounds read low 0.965 | locus YCL069W, strain vba3, active compounds read low 0.982 | locus YCR088W, strain abp1, active compounds read low 0.993 | locus YDL005C, strain med2, active compounds read low 1.04 | locus YDL040C, strain nat1, active compounds read low 0.99 | locus YDR001C, strain nth1, active compounds read low 0.994 | locus YDR069C, strain doa4, active compounds read low 1.02 | locus YDR137W, strain rgp1, active compounds read low 0.911 | locus YDR159W, strain sac3, active compounds read low 0.963 | locus YDR297W, strain sur2, active compounds read low 0.995 | locus YDR334W, strain swr1, active compounds read low 1 | locus YDR335W, strain msn5, active compounds read low 0.98 | locus YEL003W, strain gim4, active compounds read low 0.967 | locus YEL037C, strain rad23, active compounds read low 0.998 | locus YEL061C, strain CIN8 (second series), active compounds read low 1 | locus YER015W, strain faa2, active compounds read low 0.956 | locus YER016W, strain bim1, active compounds read low 1 | locus YER111C, strain swi4, active compounds read low 1.02 | locus YFR010W, strain ubp6, active compounds read low 1.01 | locus YGL167C, strain pmr1, active compounds read low 0.985 | locus YGL173C, strain kem1, active compounds read low 0.985 | locus YGL227W, strain vid30, active compounds read low 1 | locus YGL253W, strain hxk2, active compounds read low 0.935 | locus YHR013C, strain ard1, active compounds read low 0.974 | locus YHR027C, strain rpn1, active compounds read low 1 | locus YJL092W, strain hpr5, active compounds read low 0.994 | locus YJL095W, strain BCK1 (second series), active compounds read low 0.979 | locus YJL115W, strain asf1, active compounds read low 1 | locus YJL129C, strain trk1, active compounds read low 0.964 | locus YJL154C, strain vps35, active compounds read low 1 | locus YJL164C, strain tpk1, active compounds read low 0.935 | locus YJL166W, strain qcr8, active compounds read low 0.934 | locus YJL187C, strain SWE1, active compounds read low 0.997 | locus YKL160W, strain elf1, active compounds read low 0.93 | locus YKR026C, strain gcn3, active compounds read low 0.99 | locus YKR091W, strain srl3, active compounds read low 0.996 | locus YLL001W, strain dnm1, active compounds read low 0.941 | locus YLL026W, active compounds read low 0.99 | locus YLL041C, strain sdh2, active compounds read low 0.991 | locus YLR027C, strain aat2, active compounds read low 0.947 | locus YLR221C, strain rsa3, active compounds read low 0.947 | locus YLR258W, strain gsy2, active compounds read low 0.925 | locus YLR262C, strain YPT6 (second series), active compounds read low 0.91 | locus YLR342W, strain FKS1, active compounds read low 0.911 | locus YLR357W, strain rsc2, active compounds read low 1.03 | locus YLR370C, strain arc18, active compounds read low 0.939 | locus YLR384C, strain iki3, active compounds read low 1 | locus YML120C, strain ndi1, active compounds read low 0.946 | locus YMR058W, strain fet3, active compounds read low 0.978 | locus YMR125W, strain sto1, active compounds read low 0.971 | locus YMR129W, active compounds read low 0.999 | locus YMR205C, strain PFK2, active compounds read low 0.954 | locus YMR231W, strain pep5, active compounds read low 0.994 | locus YNL209W, strain ssb2, active compounds read low 0.984 | locus YNL248C, strain rpa49, active compounds read low 0.995 | locus YNL322C, strain KRE1 (second series), active compounds read low 0.972 | locus YNR049C, strain mso1, active compounds read low 1.01 | locus YOR001W, strain rrp6, active compounds read low 0.96 | locus YOR070C, strain gyp1, active compounds read low 0.976 | locus YOR080W, strain dia2, active compounds read low 1.01 | locus YOR083W, strain WHI5, active compounds read low 0.902 | locus YOR106W, strain vam3, active compounds read low 0.89 | locus YOR265W, strain rbl2, active compounds read low 1 | locus YOR290C, strain snf2, active compounds read low 0.893 | locus YPL051W, strain arl3, active compounds read low 0.936 | locus YPL078C, strain atp4, active compounds read low 0.933 | locus YPL106C, strain sse1, active compounds read low 1.01 | locus YPL240C, strain hsp82, active compounds read low 0.986
active: locus YAL026C, strain drs2, active compounds read low 0.895 | locus YDR195W, strain ref2 1.22 [resistant] | locus YDR392W, strain spt3, active compounds read low 0.637 | locus YER155C, strain BEM2 (second series), active compounds read low 0.596 | locus YGL240W, strain doc1, active compounds read low 0.835 | locus YHR142W, strain chs7, active compounds read low 0.824 | locus YLR320W, strain mms22, active compounds read low 0.87 | locus YNL071W, strain lat1, active compounds read low 0.807 | locus YOR270C, strain vph1, active compounds read low 0.767
